Screening data (PubChem BioAssay)
FPRL1 binder = ligands of human FPRL1, also counter-screen for FPR ligands | P25090 | 24,000 compounds, 0.3% hits | inhibition, % (test concentration not listed) | AID 441 | FPRL1-expressing cells, fluorescent ligand binding inhibition, flow cytometry;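 also: 0% = buffer alone and 100% = receptor blocker peptide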
FPR ligand = binds the human formylpeptide receptor FPR; P21462; FPR-expressing cells, fluorescent ligand binding, flow cytometry; inhibition, % (no concentration beside the values); 24,000 compounds, 0.74% hits;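 also: 0% = buffer wells and 100% = receptor blocker peptide wells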
Target sequence (P21462 whole entry, looked up): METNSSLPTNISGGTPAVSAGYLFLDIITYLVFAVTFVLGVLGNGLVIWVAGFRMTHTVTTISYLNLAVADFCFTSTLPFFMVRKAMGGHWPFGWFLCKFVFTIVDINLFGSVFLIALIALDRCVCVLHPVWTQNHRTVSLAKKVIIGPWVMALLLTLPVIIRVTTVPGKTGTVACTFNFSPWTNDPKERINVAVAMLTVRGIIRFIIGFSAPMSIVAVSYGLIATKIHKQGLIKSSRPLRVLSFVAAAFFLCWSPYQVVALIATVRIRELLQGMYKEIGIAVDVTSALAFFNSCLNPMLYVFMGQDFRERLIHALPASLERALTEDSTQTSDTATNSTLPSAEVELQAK
QS inhibitor = S. aureus quorum sensing inhibition; S. aureus RN6390 RNAIII-GFP reporter, AIP-induced, flow cytometry 3 h; inhibition, % at 2 µM; 24,000 compounds, 0.3% hits;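 active = share of bacteria positive for the green fluorescent reporter and its mean brightness both inhibited by 50% or more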;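 also: 0% = AIP-stimulated control and 100% = unstimulated bacteria without AIP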
Prostate diff = promotes differentiation of LNCaP prostate cells; flow cytometry side scatter, 4 d; side scatter shift, % at 10 µM; 24,000 compounds, 0.56% hits;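 active = side scatter shift above 30%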;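 also: androgen-responsive LNCaP prostate cancer cells in charcoal-stripped serum medium; percent of cells past a gate set so DMSO wells show 10% shift; higher shift means more granular cells and more differentiation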
Starred values were filed as active, the others as inactive; x = no result shown. Sampled rows, rich in hits. Any-hit rate of the full collection: about 1.7%. Rule as the data show it, unless noted: active = inhibition above about 30%; inconclusive = no clear call, values can overlap the other calls; inactive = below that.

SMILES	FPRL1 binder	FPR ligand	QS inhibitor	Prostate diff
C=CCOc1cccc(C2c3c(oc4ccc(F)cc4c3=O)C(=O)N2CCCN2CCOCC2)c1 (stereo not drawn)	-0.8	2.0	-0.5	10.0
CCc1ccc(-c2nc(CN3CCC(C(=O)NCCc4ccc(OC)c(OC)c4)CC3)c(C)o2)cc1	0.5	-0.5	0.5	32.0*
CC1=CCC(C(C)(C)NC(=O)c2ccccc2)C/C1=N\O (stereo not drawn)	4.3	5.5	-1.5	0.0
CCCNC(=O)c1cc(S(=O)(=O)N2CCc3ccccc32)ccc1F	1.9	1.3	-1.2	5.0
O=C(NCCS(=O)CCNC(=O)C(F)(F)F)C(F)(F)F	-2.6	0.3	3.1	2.0
Cc1cc(C)n(CCCNC(=O)c2ccc(S(=O)(=O)NCc3ccco3)cc2)n1	-0.2	1.5	-0.1	14.0
O=C(Nc1ccc(F)cc1)N(CCCN1CCOCC1)Cc1cc2cc3c(cc2[nH]c1=O)OCO3	2.5	-5.5	9.8	10.0
CCN1CCN(CCNC(=O)C2CCN(Cc3nc(-c4ccc(Cl)cc4)oc3C)CC2)CC1	2.1	-9.1	1.2	44.0*
CCN(Cc1ccccc1)C(=O)Cn1c(=O)n(CC(=O)NCc2ccco2)c(=O)c2sccc21	9.6	-2.4	-1.3	7.0
CCOCCCNC(=O)c1cc2c(-c3ccc(Cl)cc3)nn(C)c2s1	-2.2	3.4	-4.6	0.0
Nc1c(C(O)(C(F)(F)F)C(F)(F)F)ccc2ccccc12	-14.7	-12.3	62.8*	19.0
O=C(C1=C(O)C(=O)N(CCN2CCOCC2)C1c1ccccc1)c1cccs1 (stereo not drawn)	28.4	44.2*	x	x
CCOC(=O)N1CCC(NC(=O)c2cc3c(C)nc4ccccc4c3o2)CC1	27.5	40.4*	-1.5	4.0
Cc1oc(-c2ccc(Cl)cc2)nc1CN1CCC(C(=O)N2CCN(Cc3ccccc3)CC2)CC1	3.5	-4.1	-0.2	78.0*
Cc1nnc(SCc2cnc(-c3ccccc3)o2)[nH]c1=O	52.1*	63.3*	0.2	9.0
COc1ccc(CCNC(=O)C2CCN(Cc3nc(-c4ccccc4F)oc3C)CC2)cc1OC	-6.0	-3.9	-2.7	4.0
CCOC(=O)C1=C(CS(=O)(=O)c2ccc(F)c(C)c2)NC(=O)NC1c1ccc(O)c(O)c1 (stereo not drawn)	-0.5	-0.2	0.5	8.0
COc1ccc(-c2nc(CN3CCC(C(=O)NC4CCCc5ccccc54)CC3)c(C)o2)cc1OC (stereo not drawn)	-1.5	-3.7	1.2	39.0*
Cc1nc2c(-c3ccccc3)c(C)nn2c(C)c1CCC(=O)NCc1ccco1	-1.1	6.5	-0.7	6.0
Cc1cc(=O)n2nc(N3CCCC(C(=O)NCCCN4CCc5ccccc5C4)C3)sc2n1 (stereo not drawn)	-1.4	-2.2	1.7	38.0*
Cc1cc(NC(=O)C2CCCC2)nc2c1c(=O)oc1ccccc12	-12.9	-2.3	54.1*	6.0
CCOC(=O)N1CCC(NC(=O)Cn2nc(Cc3ccncc3)c3ccccc3c2=O)CC1	6.9	0.1	44.4	12.0
O=C(Nc1ccc(Nc2ccccc2)cc1)c1ccc(Br)o1	34.2*	17.8	x	x
CCOC(=O)c1c(NC(=O)c2cc(C3CC3)on2)sc2c1CCCC2	58.2*	9.6	-2.4	11.0
Cc1nc2ccccc2c2oc(C(=O)N3CCc4ccccc43)cc12	25.6	38.4*	-1.8	3.0
SMILES	FPRL1 binder	FPR ligand	QS inhibitor	Prostate diff
CCC(=O)Nc1nonc1-c1nc2ccccc2n1CC(C)C	2.3	-4.8	-0.3	1.0
O=C(NCCCc1ccccc1)c1cnc2n(c1=O)CCS2	-3.9	-1.2	56.0*	6.0
COc1cc(OC)cc(-c2nnc(Nc3nc4c(F)cccc4s3)o2)c1	1.3	2.8	-0.4	10.0
O=C(NCC1CCCO1)C1c2ccccc2C(=O)N1C1CCCCCC1 (stereo not drawn)	-5.9	2.9	-1.3	5.0
C=CCOc1cccc(C2C(C(=O)c3ccco3)=C(O)C(=O)N2CCN2CCOCC2)c1 (stereo not drawn)	-2.3	62.6*	x	x
O=C(Cc1coc(-c2ccc(F)cc2)n1)N1CCOCC1	-1.7	-3.3	-3.9	30.0*
Cn1nc(-c2ccc(Cl)cc2)c2cc(C(=O)NCCCN3CCOCC3)sc21	-2.8	-6.3	-0.3	31.0*
O=c1cc(N2CCc3ccccc32)[nH]c(=O)n1Cc1ccc(F)cc1	-8.9	42.8*	-11.6	7.0
COc1ccc(OC)c(C2C(C(=O)c3ccco3)=C(O)C(=O)N2CCCN2CCOCC2)c1 (stereo not drawn)	1.3	49.8*	x	x
CCOc1cccc(/C(O)=C2/C(=O)C(=O)N(CCOC)C2c2ccc(C)o2)c1 (stereo not drawn)	-10.9	50.8*	x	x
CCOC(=O)c1c(-c2ccc(C)o2)csc1NC(=O)CN1CCN(CC)CC1	-2.2	-0.1	-0.2	34.0*
CSc1ccccc1NS(=O)(=O)c1ccccc1	29.1	30.9*	-13.5	7.0
CCOC(=O)Nc1ccc(OC)cc1S(=O)(=O)N1CCCCC1	51.3*	62.7*	0.2	14.0
COc1ccc(-c2nnc(SCC(=O)NC(=O)NCc3ccco3)o2)cc1	2.7	3.2	0.8	4.0
CCCCN(Cc1ccccc1)C(=O)c1cnc2n(c1=O)CCS2	-2.1	-4.9	-2.0	2.0
CCN(CC)c1ccc(-c2c(C#N)c(N)nc(OC)c2C#N)cc1	-2.3	-6.0	14.2	11.0
Cn1c(=O)oc2cc(S(=O)(=O)N3CCC(C(=O)NCC4COc5ccccc5O4)CC3)ccc21 (stereo not drawn)	19.6	31.1*	-2.1	7.0
COc1ccccc1CNC(=O)C1CCN(Cc2nc(-c3ccc(Cl)cc3)oc2C)CC1	-3.9	1.5	1.3	32.0*
CCOC(=O)C(NS(=O)(=O)c1ccc(Br)cc1)C(C)C (stereo not drawn)	10.4	-1.1	1.8	7.0
COc1ccc(Oc2c(C)oc3cc(OC(=O)N4CCOCC4)ccc3c2=O)cc1	5.5	1.2	-1.4	11.0
Cn1cccc1Cc1nnc(SCC(=O)Nc2ccc(F)cc2)n1-c1ccc(F)cc1	-1.2	-1.0	-7.1	8.0
CC(C)N=c1cc2n(-c3ccc(Cl)cc3)c3ccccc3nc-2cc1Nc1ccc(Cl)cc1	18.0	7.8	70.5*	1.0
COc1ccc(-c2nnc(Nc3nc4c(OC)cccc4s3)o2)c(OC)c1	5.5	62.1*	-1.8	8.0
Cc1oc(-c2cccc(Cl)c2)nc1CN1CCC(C(=O)N2CCN(c3ccccc3F)CC2)CC1	-0.4	0.5	11.1	34.0*
C=CCN1C(=O)C2(C(C#N)=C(N)Oc3n[nH]c(CCC)c32)c2ccccc21 (stereo not drawn)	-2.6	0.2	-2.1	13.0
CCn1cc(C(=O)NC2CCC(C)CC2)c(=O)c2cc(S(=O)(=O)N3CCCCC3)ccc21 (stereo not drawn)	0.2	32.2*	5.6	3.0
Cn1c(=O)oc2cc(S(=O)(=O)N3CCC(C(=O)NCc4cccs4)CC3)ccc21	5.9	0.9	-2.9	15.0
O=C(CSc1nnc2c3cc(F)ccc3nc(-c3ccccc3)n12)N1CCOCC1	0.9	-4.8	0.7	5.0
